# MARV entry inh: blocks Marburg virus binding to or entry into cells. Marburg virus pseudotyped entry inhibition, cell reporter. Potency, µM (doses to about 37.8 µM), inactives show at the highest dose activity change, negative = inhibition, hits mostly inhibitors. hit rate 1.8% among 300,000. AID 540276; calls by dose curve; tested in HEK293 cells; also: potency is read from the fitted curve at half-maximal effect; % is scaled to controls: 0 for no effect and ±100 for the full control effect
# Shiga toxin inh: Shiga toxin inhibition; inhibition, % at 38.7 µM; hit rate 9.2% among 290,000; Vero cells, Shiga toxin protein synthesis inhibition reporter; in the data active = inhibition mostly above about 28%, no sharp cut-off; inactive = mostly below about 43%; also: 0% is about no effect
# Lassa entry inh: blocks Lassa virus binding to or entry into cells; hit rate 1.2% among 300,000; AID 540256; Potency, µM (top dose mostly 37.9 µM), without a hit: at the highest dose activity change, negative = inhibition, hits mostly inhibitors; Lassa virus pseudotype entry inhibition, cell reporter; calls by dose curve; tested in HEK293 cells; also: potency is read from the fitted curve at half-maximal effect; % is scaled to controls: 0 for no effect and ±100 for the full control effect; nearly all actives have a fitted effect of over 50% in size
# CHX counter: counter-screen hit for Shiga toxin inhibitors, cycloheximide. hit rate 12% among 300,000. cell reporter, cycloheximide protein synthesis inhibition counterscreen. max response, %; in the data active = max response mostly above about 13%, no sharp cut-off; inactive = mostly below about 14%; also: read at 38.3 µM for the half of the compounds with a filed dose; 0% is about no effect
# * = called active by the depositor; i = inactive; u = inconclusive; x = not tested or not shown; [ ] = dose if it differs, or a comment. Hits are enriched below; roughly 12% of the tested compounds scored in any of these assays.
SMILES,MARV entry inh,Shiga toxin inh,Lassa entry inh,CHX counter
O=c1n(-c2ccccc2)c(=O)n2n1CC[C@@H]1C(=NOC[C@@H](O)COCc3ccco3)[C@H]3O[C@H]3[C@@H](O)[C@H]12,-23%[14.2 µM],x,x,x
COC(=O)c1ccccc1OCCOc1ccccc1C(=O)OC,11%,-12,5%,-3
S=c1[nH]nc(COc2ccccc2)n1/N=C/C(Cl)=C/c1ccccc1,2%,0,18µM*,-4
CC(=O)Nc1ccc(NC(=O)C(C)OC(=O)C2CCN(S(=O)(=O)c3ccc4c(c3)OCCO4)CC2)cc1 (stereo not drawn),-4%,x,11%,x
Cc1nn(C(C)C(=O)Nc2cccc(F)c2)c(=O)c2c1sc1ccccc12 (stereo not drawn),5%[46.1 µM],x,19%[46.1 µM],x
O=C(CCCNC(=O)/C(=C/c1ccc(F)cc1)NC(=O)c1ccccc1)OCc1ccccc1,0%,-10,x,-7
Cc1cc(=O)c2cc(C(=O)c3ccccc3)ccc2[nH]1,x,38,x,9.4*
O=C(N/N=C/c1cc(Cl)cc(Cl)c1O)c1ccncc1,x,-5,x,1
O=C(/C=C/Nc1ccccc1)c1ccc(Oc2ncccn2)cc1,u,109*,u,24*
Cc1ccccc1-c1nc(CS(=O)(=O)CC(=O)NCCCN2CCN(C)CC2)c(C)o1,u,-3,0%[46.1 µM],-5
CCOC(=O)C(=O)Nc1ccc(OCc2ccccc2)cc1,10%,-4,19%,3
CN1CCCC1CCNc1ccc2oc3ccccc3c(=O)c2c1 (stereo not drawn),x,44,x,25*
c1ccc2c(c1)nc(Nc1ccc(N3CCCCC3)cc1)c1nncn12,x,10,x,15*
COC(=O)C1=C(C)N(CC2CC2)C(N(C)Cc2ccc(OC)cc2)=NC1c1ccccc1 (stereo not drawn),-14%[14.2 µM],x,x,x
N#C/C(=C\c1c[nH]c2ccccc12)C(=O)NC1CCCC1,x,42*,x,22*
O=C(O)c1ccccc1Cc1ccc2c(c1)CCCC2,13%[46.1 µM],x,20%[46.1 µM],x
O=c1c2ccccc2nc(Cc2ccccc2)n1-c1ccccc1,x,18,x,19*
COCCn1c(C)cc(C(=O)COC(=O)Cc2n[nH]c(=O)c3ccccc23)c1C,0%[46.1 µM],x,0%,x
Cc1ccc(C(=O)OCC(=O)NC2CCCC2)cc1C,u,54*,-21%,22*
CCN(Cc1ccccc1)C(=O)COc1ccccc1,18%,x,-4%,1
CCOC(=O)CCNC(=O)N1CCCC(CNS(=O)(=O)c2cccs2)C1 (stereo not drawn),13%,-8,2%,7
CN1CCN(C2=Cc3ccc(Cl)cc3Sc3ccc(F)cc32)CC1,7.9µM*,-7,u,-5
Cc1ccc(C)c(/C=N/Nc2ccccn2)c1,1%[46.1 µM],53*,x,20*
CCOc1ccc(CN(C)C(=O)CCl)cc1,11µM*,9,u,4
O=C(N/N=C/c1cc(Br)c(O)c(Br)c1O)c1ccc2c(c1)OCCO2,-28%[46.1 µM],73*,u,29*
SMILES,MARV entry inh,Shiga toxin inh,Lassa entry inh,CHX counter
Nc1cc(-c2ccco2)no1,7%,42,29%,16
Cc1ccccc1N1C(=O)C2C3CC(=O)C(c4ccccc43)C2C1=O (stereo not drawn),1%,-3,16%,-2
COC(=O)c1cccc(NC(=O)CCCOc2ccccc2)c1,3%,-5,u,8
COc1ccccc1NC(=S)N(Cc1ccco1)Cc1cc2cc(C)cc(C)c2[nH]c1=O,u,-5,u,-3
O=C(N/N=C/c1ccc2cccc(OCc3ccccc3)c2n1)c1ccc(Cl)cc1,u,61*,-18%,31*
CCCN(CCC)CC(O)Cn1c2ccccc2c2ccccc21 (stereo not drawn),7.1µM*,-8,-9%[46.1 µM],-4
Nc1c(-c2ccc(Cl)cc2)cnn1-c1ccccc1,u,114*,u,37*
Cc1cc2occ(CC(=O)N(C)CC(=O)Nc3cccc(F)c3)c2cc1C,u,-3,4%,1
O=C(Nc1ccccc1Cl)c1cc2ccccc2o/c1=N\O,11%[46.1 µM],123*,u,41*
Cc1cccn2c(=O)c3cc(C(=O)N(Cc4ccccc4)C(C)C)sc3nc12,4µM*,x,u,x
CC(C)=NNc1nc(-c2ccc(N3C(=O)CCC3=O)cc2)cs1,-6%[14.2 µM],14,-6%,20*
COc1ccc2cc(C(=O)NCCCN3CCCC3=O)[nH]c2c1,x,35,x,17
CN(C)c1ccc(Nc2nc(N)c3ccccc3n2)cc1,0.63µM*,x,0.89µM*,-1
Cc1ccc(NS(=O)(=O)c2ccc3c(c2)NC(=O)CCS3)cc1C,x,14,-22%[46.1 µM],2
Cc1ccccc1CN1CCC(CNc2ncnc3onc(-c4ccc(Cl)cc4)c23)CC1,x,x,0%[46.1 µM],x
CCn1c(/N=C/c2ccccc2NS(=O)(=O)c2ccc(C)cc2)nc2ccccc21,u,-11,11µM*,-6
CC(C)CSc1ncnc2c1oc1nc3c(cc12)COC(C)(C)C3,13%,-8,20%,-2
CCn1c(C(=O)NCc2cc(Br)ccc2OC)cc2oc3ccccc3c21,2.8µM*,x,x,x
c1ccc(COc2cccc(CNCc3ccccn3)c2)cc1,x,65*,x,34*
O=C(Nc1ccc(NC(=O)c2ccccn2)cc1)C(=O)Nc1ccc2c(c1)OCCO2,u,62,4%[46.1 µM],8
CCCCCSc1cc(OC)c(CCN(C)C)cc1OC,u,4,u,20*
Cc1ccc(NC(=O)c2ccc3ccccc3n2)nc1,23%,115*,u,38*
O=C(NCCSc1ccccc1)c1cccnc1,u,83*,18%,49*
C=CCOc1ccc(/C=C/C(=O)OCC(=O)N(C)CC(=O)Nc2ccccc2Cl)cc1,19%,x,8%,x
CNC(=O)N(C1=NCC(C)(C)S1)c1ccc(F)c(Cl)c1,x,1,x,-5
SMILES,MARV entry inh,Shiga toxin inh,Lassa entry inh,CHX counter
O=c1c2ccccc2sn1-c1ccccc1,u,25,u,24*
CC(C)c1ccc(OCCCN2CCCC2)cc1,x,-2,x,-2
C(=N\N=C\c1cccnc1)/c1cccnc1,u,26*,-1%,40*
Cc1ccc(NC(=O)c2ccc3nc[nH]c3c2)cc1C,26%,74*,2%,46*
CCc1nc(Nc2ccc3c(c2)OCO3)c2oc3ccccc3c2n1,u,62*,-4%,12*
O=C(c1cccc([N+](=O)[O-])c1)N1CCOCC1,-4%,1,-12%,-2
CC(C)CCNC(=O)C(c1ccc(O)cc1)N(Cc1cccs1)C(=O)C1COc2ccccc2O1 (stereo not drawn),u,-13,16µM*,-2
CCOc1ccccc1NC(=O)N1CCN(Cc2cc(=O)n3nc(-c4ccc(C)cc4)sc3n2)CC1,x,x,21%[46.1 µM],x
CNC(=S)NNC(=O)c1sc(-c2cc(C)on2)nc1C,22%,2,-17%,-1
CCOC(=O)N1CCN(c2ccc(C(=O)CC)cc2F)CC1,29%,28,-11%,14
COc1ccnc(Oc2ccc(F)cc2)c1C(=O)N/C=N/OCc1ccccc1,2%[46.1 µM],4,14%,-5
CCN(CC)C(=O)c1ccc(COc2ccccc2Br)o1,-18%,38,-15%,17
CN1CCC/C1=C/C=C1\SC(=S)NC1=O,38%,35*,0%,18
COc1ccc(CN(C(=O)Nc2cc(C)ccc2C)C2CCN(C(C)=O)CC2)cc1,x,x,-17%[46.1 µM],x
